Experimental data published in PubChem BioAssay (NCI).
Compounds without any hit were thinned out: in the full panel of roughly 83,000, 20% have a hit.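 Assay: single dose, 48 h. Readout: percent growth (0 = no net growth; negative = cell death). Active: <10.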 Unmarked numbers belong to inactive results. Activity calls are given as the source filed them.

Columns and labels:
Experiment in all cases: NCI-60 one-dose screen, 48 h (100 = growth as untreated, 0 = no growth, -100 = all killed)
SK-MEL-2 melanoma = conditions: 10 µM unless noted
EKVX NSCLC = conditions: 10 µM unless noted
SN12C renal = conditions: 10 µM unless noted
UO-31 renal = conditions: 10 µM unless noted
TK-10 renal = conditions: 10 µM unless noted
ACHN renal = conditions: 10 µM unless noted
CAKI-1 renal = conditions: 10 µM
A498 renal = conditions: 10 µM unless noted
CCRF-CEM leukemia = conditions: 10 µM unless noted
MOLT-4 leukemia = conditions: 10 µM unless noted
SR leukemia = conditions: 10 µM unless noted
OVCAR-8 ovarian = conditions: 10 µM unless noted
OVCAR-5 ovarian = conditions: 10 µM unless noted
OVCAR-4 ovarian = conditions: 10 µM unless noted
SK-OV-3 ovarian = conditions: 10 µM unless noted
IGROV1 ovarian = conditions: 10 µM unless noted
OVCAR-3 ovarian = conditions: 10 µM unless noted
HS 578T breast = conditions: 10 µM unless noted
NCI/ADR-RES ovarian = conditions: 10 µM unless noted
RPMI-8226 leukemia = conditions: 10 µM unless noted

Row | Compound | growth (SK-MEL-2 melanoma) | growth (EKVX NSCLC) | growth (SN12C renal) | growth (UO-31 renal) | growth (TK-10 renal) | growth (ACHN renal) | growth (CAKI-1 renal) | growth (A498 renal) | growth (CCRF-CEM leukemia) | growth (MOLT-4 leukemia) | growth (SR leukemia) | growth (OVCAR-8 ovarian) | growth (OVCAR-5 ovarian) | growth (OVCAR-4 ovarian) | growth (SK-OV-3 ovarian) | growth (IGROV1 ovarian) | growth (OVCAR-3 ovarian) | growth (HS 578T breast) | growth (NCI/ADR-RES ovarian) | growth (RPMI-8226 leukemia)
1 | O=S(=O)(Nc1ccc(-c2nc(-c3cccc(O)c3)c(-c3ccnc(Br)c3)[nH]2)cc1)c1ccccc1 | 23.5% | 53.3% | 44.3% | 24.7% | 55.7% | 28.4% | 25.6% | 49.4% | -2.56% (active) | -20.9% (active) | -9.8% (active) | 9.98% (active) | 64.6% | 9.17% (active) | 54.7% | 42.1% | 32.1% | -0.856% (active) | 61.1% | 
2 | O=S(=O)(Nc1ccc2c(c1)OC(F)(F)O2)c1ccc(-c2cnc(C3CC3)o2)cc1 | 41.3% | 58% | 52.8% | 56.7% | 84.3% | 57.1% | 17.5% | 23.2% | 24.1% | 30.3% | 27.8% | 56.3% | 73.2% | 59.4% | 65.6% | 42.8% | 20.3% | 40.6% | 24.7% | 
3 | O=C(CN1CCN(c2cc(=O)n(-c3ccccc3)c3ccccc23)CC1)Nc1ccc([N+](=O)[O-])cc1 | 101% | 88.7% | 87.2% | 62% | 93.3% | 87% | 98.1% | 88.2% | 98% | 90% | 88.6% | 91.3% | 98.7% | 65.9% | 99.3% | 84.3% | 90.9% | 89.9% | 91.1% | 
4 | COc1ccc(-c2cc(-c3cccc4ccccc34)n3c(n2)nc2ccccc23)cc1OC | 98.2% | 69.2% | 10.9% | 29.4% | 53.1% | 8.14% (active) | 17.3% | 38% | 3.68% (active) | 7.55% (active) |  | 34.3% | 52.2% | 71.9% | 35.3% | 52.3% |  | 46.3% | 47.4% | -18.4% (active)
5 | Cc1ccc(C2CC(c3ccc(Nc4nc(NCCO)nc(Nc5ccc(Cl)cc5)n4)cc3)=Nc3c(N)nc(N)nc3N2)cc1 (configuration not stated) | 99% | 33.1% | -65.8% (active) | -91.6% (active) | -84.5% (active) | -36.6% (active) | -9.94% (active) | 77.9% | -23.2% (active) | -29.3% (active) |  | -81% (active) | -63.3% (active) | -54.4% (active) | 114% | -63.3% (active) |  | 11.9% | -39.8% (active) | -55.4% (active)
6 | CC(=O)Nc1ccc(NC(=O)Nc2cccc(-c3nc(-c4ccc(NC(=O)c5cccs5)cc4Cl)no3)c2)cc1C(F)(F)F | -61.4% (active) | -35.9% (active) | -64.5% (active) | 14.4% | -32.7% (active) | 3.84% (active) | -73.2% (active) | -87.9% (active) | 6.64% (active) | -0.998% (active) | -7.39% (active) | -15.8% (active) | -37.9% (active) | -94.5% (active) | -66% (active) | -57.6% (active) | -63.4% (active) | -28.3% (active) | 55.5% | 
7 | CC(=O)Nc1nc2c(s1)C1=CC[C@H]3[C@@H]4CC[C@H](C(C)=O)[C@@]4(C)CC[C@@H]3[C@@]1(C)CC2 | 56.2% | 68.7% | 86.4% | 65.4% | 124% | 77.6% | 80.3% | 74.5% | 49% | 1.44% (active) | 59.4% | 78.6% | 80.6% | 80.5% | 59.9% | 99.1% | 74.8% | 33.8% | 81.6% | 
8 | O=C(Cn1cc(CN2C(=O)c3ccc([N+](=O)[O-])cc3C2=O)nn1)Nc1ccccc1Br | 114% | 105% | 103% | 88.1% | 104% | 108% | 103% | 101% | 95.1% | 105% |  | 116% | 106% | 113% | 90.5% | 97.5% |  | 110% | 99.3% | 102%
9 | CCOC(=O)Nc1ccc(-c2nc(-c3cccc(O)c3)c(-c3ccnc(Br)c3)[nH]2)cc1 | 34.4% | 44.2% | 44.7% | 31.3% | 41.9% | 36.5% | 27.3% | 49.4% | 22.9% | 2.17% (active) | 9.74% (active) | 10.7% | 85% | 13.6% | 41.2% | 33% | 14.6% | -2.07% (active) | 63.5% | 
10 | C#C[C@]1(O)CC[C@H]2[C@@H]3CC=C4c5sc(C6CC6)nc5CC[C@]4(C)[C@H]3CC[C@@]21C | 90% | 80.1% | 86.1% | 68.8% | 124% | 91.4% | 79.6% | 99.9% | 58.7% | 46.8% | 46.5% | 88.3% | 85.7% | 107% | 116% | 97.9% | 89.2% | 68.1% | 84.6% | 
11 | COC(=O)Nc1ccc(-c2nc(-c3cccc(O)c3)c(-c3ccnc(Br)c3)[nH]2)cc1 | 77.8% | 68.5% | 60.4% | 42.9% | 73.5% | 60.4% | 45.6% | 73.4% | 22.8% | 21.5% | 32.7% | 35.6% | 92.9% | 45.5% | 79.3% | 65.7% | 50.8% | 27.7% | 76.1% | 
12 | COc1ccc(C2CC(c3ccc(Nc4nc(NCCO)nc(Nc5ccc(Cl)cc5)n4)cc3)=Nc3c(N)nc(N)nc3N2)cc1 (configuration not stated) | 89.5% | 107% | 85.1% | 56.2% | 107% | 90.1% | 61.1% | 42.7% | -17.9% (active) | 3.14% (active) |  | 40% | 121% | 66.9% | 112% | 74% |  | 94.9% | 76% | -4.52% (active)
13 | C#C[C@]1(O)CC[C@H]2[C@@H]3CC=C4c5sc(-c6cccc(F)c6)nc5CC[C@]4(C)[C@H]3CC[C@@]21C | 91.9% | 83.5% | 89.6% | 82% | 121% | 85.4% | 92.4% | 101% | 75.1% | 53.1% | 76.4% | 96.8% | 83.2% | 110% | 92.7% | 97.2% | 102% | 68.7% | 89.1% | 
14 | CCC(=O)Nc1ccc(-c2nc(-c3cccc(O)c3)c(-c3ccnc(Br)c3)[nH]2)cc1 | 65.9% | 88.4% | 67.4% | 69.7% | 87.6% | 82.8% | 65.1% | 70.5% | 22.4% | 39.9% | 38.2% | 51.8% | 92.9% | 51.1% | 93.9% | 85.4% |  | 23% | 96.5% | 
15 | O=C(Cn1cc(CN2C(=O)c3ccc([N+](=O)[O-])cc3C2=O)nn1)Nc1ccc(F)cc1Cl | 101% | 97.7% | 101% | 81.3% | 91.2% | 96.9% | 89.9% | 85.8% | 95.6% | 108% |  | 96.8% | 102% | 106% | 89.7% | 100% |  | 111% | 98.3% | 100%
16 | CC(=O)Nc1cccc(-n2cnc3cc(-c4ccc(O)cc4)ccc32)c1 | 29.2% | 56.6% | 38.1% | 28.1% | 72.6% | 33% | 23.3% | -32.6% (active) | 23.6% | 21.5% |  | 28.8% | 66.7% | 66.4% | 32.9% | 41.1% |  | -17.1% (active) | 18.5% | 20.3%
